A short description of experiment [1]: Nuclear factor erythroid 2-related factor 2/antioxidant responsive element (Nrf2/ARE) small molecule agonists: qHTS cell viability counter screen in human keratinocytes (AID 1919968; active = well fitted curve in the direction sought with a large enough effect in the repeat runs; an effect the other way counts as inactive or inconclusive; note: nearly all actives have a fitted effect of over 55% in size; note: potency is the fitted concentration of half-maximal effect). Put shortly: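 CellTiter-Fluor fluorescence, read 1 h after reagent, gave viability in the same wells as the ARE-luciferase assay. KeratinoSens cells (1,500/well) had 23 h compound exposure at 37 C/5% CO2 following 5 h plating.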

A short description of experiment [2]: Nuclear factor erythroid 2-related factor 2/antioxidant responsive element (Nrf2/ARE) small molecule agonists: luciferase reporter gene qHTS assay in human keratinocytes (AID 1919969; note: nearly all actives have a fitted effect of over 35% in size). (In general: In a reporter assay the amount or activity of a reporter protein is the signal.)
Experiment [3] has as its target Gonadotropin-releasing hormone receptor (Homo sapiens) (UniProt P30968). Briefly: Human gonadotropin-releasing hormone receptor (GnRHR) small molecule agonists, calcium flux assay in GnRHR-HEK293 cells (AID 1920063). Note: nearly all actives have a fitted effect of over 35% in size. Note: potency is the fitted concentration of half-maximal effect. The method in brief: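 Agonist mode: compounds at 15 concentrations, in triplicate, went onto calcium dye-loaded GnRHR-HEK293 cells. Intracellular calcium was then followed as 480/540 nm fluorescence at 1 s intervals over 3 min.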
On the technique in general: A change in cytosolic calcium serves as a functional read-out for many receptors and channels.

For experiment [4], the target named is KiSS-1 receptor (Homo sapiens) (UniProt Q969F8). Briefly: Human kisspeptin (KISS1R) small molecule agonists, calcium flux assay in KISS1R-HEK293 cells (AID 1920064; active = well fitted curve in the direction sought with a large enough effect in the repeat runs; an effect the other way counts as inactive or inconclusive; note: potency is the fitted concentration of half-maximal effect). Put shortly: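 Agonist mode: intracellular calcium rise tracked at 1 s intervals over 3 min (480/540 nm) immediately after compound addition to dye-loaded KISS1R-HEK293 stable cells. Each compound tested at 15 concentrations in triplicate.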
Sequence of KiSS-1 receptor (Homo sapiens) (Q969F8 whole entry, looked up): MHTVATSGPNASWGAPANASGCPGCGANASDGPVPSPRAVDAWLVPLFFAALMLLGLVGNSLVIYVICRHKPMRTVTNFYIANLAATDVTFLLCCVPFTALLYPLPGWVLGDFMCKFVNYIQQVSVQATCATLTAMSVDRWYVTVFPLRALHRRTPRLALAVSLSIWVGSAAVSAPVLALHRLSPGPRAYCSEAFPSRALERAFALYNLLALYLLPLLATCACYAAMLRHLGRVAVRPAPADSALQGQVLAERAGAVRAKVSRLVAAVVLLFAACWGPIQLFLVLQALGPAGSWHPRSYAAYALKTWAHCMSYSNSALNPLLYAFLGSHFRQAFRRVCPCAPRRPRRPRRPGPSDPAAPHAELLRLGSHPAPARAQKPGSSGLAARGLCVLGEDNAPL

Experiment [5] in a line: G protein-coupled receptor (GPCR) small molecule agonists, calcium flux assay: HEK293 wild type cell line counter screen (AID 1920065). Note: potency is the fitted concentration of half-maximal effect. Put shortly: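 Calcium flux counter screen: compound added in agonist mode at 15 concentrations in triplicate to dye-loaded parental HEK293 cells. Fluorescence (480/540) read kinetically for 3 min; ATP served as positive control.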
Experiment [6] can be described thus: p53 small molecule agonists, cell-based qHTS assay with human liver microsomes: qHTS cell viability counter screen (AID 1963579). Note: nearly all actives have a fitted effect of over 45% in size. Put shortly:
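HLM-supplemented (0.5 mg/mL final) and NADPH-supplemented (0.5 mg/mL final) p53RE-bla cultures, 4,000 cells per well, were dosed with compounds in DMSO for 16 h at 37 C; luminescent ATP detection (CellTiter-Glo, 30 min, room temperature) quantified surviving cells.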

A short description of experiment [7]: p53 small molecule agonists, cell-based qHTS assay with rat liver microsomes: qHTS cell viability counter screen (AID 1963580). Note: nearly all actives have a fitted effect of over 45% in size. The method in brief:
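Cytotoxicity counter screen: intracellular ATP measured by CellTiter-Glo luminescence in the same wells as the beta-lactamase reporter read, on HCT-116 p53RE-bla cells exposed 16 h at 37 C to compounds with rat liver microsomes and NADPH, each 0.5 mg/mL final.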

Experiment [8] can be described thus: p53 small molecule agonists, cell-based qHTS assay: qHTS cell viability counter screen (AID 1963581). Note: nearly all actives have a fitted effect of over 45% in size. The method in brief: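 Counter screen read by CellTiter-Glo luminescence (ATP content, 30 min at room temperature), run in the same wells as the beta-lactamase reporter read. HCT-116 p53RE-bla cells saw compounds for 16 h at 37 C.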
The target in experiment [9] is 5-hydroxytryptamine receptor 2A (Homo sapiens) (UniProt P28223). Briefly: 5-hydroxytryptamine receptor 2A (HTR2A) small molecule antagonists, cell-based qHTS assay (AID 1963586). Note: nearly all actives have a fitted effect of over 45% in size. The method in brief: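 CHO cells stably expressing human HTR2A were plated for 18 h at 37 C, then loaded with calcium dye for 1 h. Compounds were preincubated 5 min at room temperature before DOI (4 nM solution) was added. Kinetic fluorescence was read for 3 min.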
Sequence of 5-hydroxytryptamine receptor 2A (Homo sapiens) (P28223 whole entry, looked up): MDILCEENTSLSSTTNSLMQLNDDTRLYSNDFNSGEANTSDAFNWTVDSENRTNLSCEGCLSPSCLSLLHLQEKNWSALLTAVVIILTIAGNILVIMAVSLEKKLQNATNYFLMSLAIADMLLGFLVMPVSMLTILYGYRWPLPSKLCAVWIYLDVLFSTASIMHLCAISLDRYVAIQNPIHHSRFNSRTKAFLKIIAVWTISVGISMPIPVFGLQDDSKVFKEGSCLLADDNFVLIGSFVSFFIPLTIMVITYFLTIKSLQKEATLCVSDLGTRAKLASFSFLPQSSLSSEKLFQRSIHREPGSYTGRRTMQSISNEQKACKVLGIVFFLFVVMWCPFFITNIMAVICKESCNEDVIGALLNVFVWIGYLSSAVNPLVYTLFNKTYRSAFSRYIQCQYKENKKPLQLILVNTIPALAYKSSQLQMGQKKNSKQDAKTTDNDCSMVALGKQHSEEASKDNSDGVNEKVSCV
(Quantitative high-throughput screening tests each substance at several concentrations.)

For experiment [10] the target is unchanged. Nature of the experiment: 5-hydroxytryptamine receptor 2A (HTR2A) small molecule agonists, cell-based qHTS assay (AID 1963587). Note: nearly all actives have a fitted effect of over 30% in size. Note: potency is the fitted concentration of half-maximal effect. The method in brief:
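CHO cells stably expressing human HTR2A, plated 18 h, loaded with calcium dye 1 h at 37 C. Agonist mode: compounds added and intracellular calcium fluorescence recorded kinetically for 2 min at 1 sec intervals.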

In experiment [11] the target is Muscarinic acetylcholine receptor M1 (Homo sapiens) (UniProt P11229). Nature of the experiment: Cholinergic receptor muscarinic 1 (CHRM1) small molecule antagonists, cell-based qHTS assay (AID 1963588). Note: nearly all actives have a fitted effect of over 40% in size. Put shortly: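 Compounds were tested at 15 concentrations in three independent runs. Dye-loaded CHRM1-CHO cells were exposed 5 min at room temperature before stimulation by acetylcholine added at 50nM. Intracellular calcium was read kinetically on FDSS for 3 min.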
Sequence of Muscarinic acetylcholine receptor M1 (Homo sapiens) (P11229 whole entry, looked up): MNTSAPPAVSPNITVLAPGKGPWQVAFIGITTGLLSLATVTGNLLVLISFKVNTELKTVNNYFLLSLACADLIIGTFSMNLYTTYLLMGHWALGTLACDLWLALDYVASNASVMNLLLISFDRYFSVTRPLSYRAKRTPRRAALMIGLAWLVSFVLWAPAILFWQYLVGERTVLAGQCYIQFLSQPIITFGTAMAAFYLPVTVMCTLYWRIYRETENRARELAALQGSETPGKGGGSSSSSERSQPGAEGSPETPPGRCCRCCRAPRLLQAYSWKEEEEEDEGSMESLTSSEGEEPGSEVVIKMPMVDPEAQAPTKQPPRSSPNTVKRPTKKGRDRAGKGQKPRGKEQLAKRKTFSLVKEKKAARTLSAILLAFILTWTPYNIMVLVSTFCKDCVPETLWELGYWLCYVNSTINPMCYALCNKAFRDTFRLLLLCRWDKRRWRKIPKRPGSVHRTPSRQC

Experiment [12] shares this target. Nature of the experiment: Cholinergic receptor muscarinic 1 (CHRM1) small molecule agonists, cell-based qHTS assay (AID 1963589). Note: nearly all actives have a fitted effect of over 35% in size. Note: potency is the fitted concentration of half-maximal effect. The method in brief:
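Agonist-mode calcium-flux screen: compounds at 15 concentrations, three independent runs, were pin-transferred onto dye-loaded human CHRM1-CHO cells. Fluorescence was then recorded kinetically every second over minutes.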

Experiment [13] addresses Beta-2 adrenergic receptor (Homo sapiens) (UniProt P07550). Nature of the experiment: Adrenergic beta2 receptor (ADRB2) small molecule antagonists, cell-based qHTS assay (AID 1963592). Note: nearly all actives have a fitted effect of over 50% in size. Note: potency is the fitted concentration of half-maximal effect. Put shortly: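 Assay format: CHO-ADRB2 cells, 18-20hr seeding at 37C/5% CO2, then compound plus 1nM isoproterenol agonist mix for 0.5hr RT. Homogeneous time-resolved fluorescence cAMP detection after 1hr, expressed as 665/615 nm ratio.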

Experiment [14] shares this target. Briefly: Adrenergic beta2 receptor (ADRB2) small molecule agonists, cell-based qHTS assay (AID 1963593).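 Note: CHO cells stably overexpressing human ADRB2.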 The method in brief: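 CHO cells stably over-expressing ADRB2 were plated overnight at 37C, then dosed with compounds plus a stimulation mix containing 100uM IBMX and 25uM Ro-20-1724 for 0.5hr at room temperature. cAMP was measured by HTRF competition, 1hr.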

The target of experiment [15] is D(2) dopamine receptor (Homo sapiens) (UniProt P14416). Nature of the experiment: Dopamine D2 receptor (DRD2) small molecule agonists, cell-based qHTS assay (AID 1963594). Note: nearly all actives have a fitted effect of over 35% in size. Note: potency is the fitted concentration of half-maximal effect. Put shortly:
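HEK293 cells stably expressing human DRD2, pre-treated with PDE inhibitor Ro20-1724 (0.1 mM final) and compound 10 min at room temperature, then stimulated with NKH477 (200nM […]) for 30 min. cAMP read by HTRF (665/620 nm).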

For experiment [16] the target is unchanged. Nature of the experiment: Dopamine D2 receptor (DRD2) small molecule antagonists, cell-based qHTS assay (AID 1963595; active = well fitted inhibition curve with a large enough effect in the signal ratio in the repeat runs, with a control signal flat; the % refers to the signal ratio). Put shortly: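 Readout: HTRF cAMP, cAMP-d2 competing with cellular cAMP for anti-cAMP cryptate, read after 1 h. Cells: DRD2-HEK293. Conditions: 0.1 mM Ro20-1724, 12 nM quinpirole, 200 nM NKH477, 30 min RT.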
Experiment [17] can be described thus: cAMP Responsive Elements (CRE) small molecule agonists, cell-based qHTS assay (AID 1963590). Put shortly:
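Agonist mode: compound added to CRE-bla HEK 293T cells (2,000/well, 18 h after plating) for 3 h at 37 C/5% CO2. Reporter activity detected via FRET beta-lactamase substrate, 2 h room-temperature loading.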

Experiment [18] in a line: cAMP Responsive Elements (CRE) small molecule antagonists, cell-based qHTS assay (AID 1963591; active = well fitted inhibition curve with a large enough effect in the signal ratio in the repeat runs, not every such curve was filed as active; the % refers to the signal ratio). Put shortly: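 Antagonist mode: compounds are added alongside the adenylyl cyclase activator NKH477 (0.25 uM final) to CRE-bla HEK293T cells for 3 h. LiveBLAzer FRET substrate, 2 h at room temperature, reports bla expression.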

Several values for one entry are separate records, joined by “and”; a condition that tells them apart may be missing. Identical values can stand only once. Records with an inconclusive call do not appear. Activity calls are given as the source filed them. Unless noted, calls come from the whole dose curve.

Sequence of Beta-2 adrenergic receptor (Homo sapiens) (P07550 whole entry, looked up): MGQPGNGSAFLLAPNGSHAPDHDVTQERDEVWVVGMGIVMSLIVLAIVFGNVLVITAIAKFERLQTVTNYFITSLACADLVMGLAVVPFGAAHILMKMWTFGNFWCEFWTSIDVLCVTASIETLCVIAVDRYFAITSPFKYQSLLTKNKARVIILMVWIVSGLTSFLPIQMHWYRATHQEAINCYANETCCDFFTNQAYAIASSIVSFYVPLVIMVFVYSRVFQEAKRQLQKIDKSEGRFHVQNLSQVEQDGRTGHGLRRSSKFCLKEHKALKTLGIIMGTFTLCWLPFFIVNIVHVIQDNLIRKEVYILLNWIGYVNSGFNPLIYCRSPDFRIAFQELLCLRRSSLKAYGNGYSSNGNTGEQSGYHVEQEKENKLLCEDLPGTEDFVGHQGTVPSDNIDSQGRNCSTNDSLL
Sequence of D(2) dopamine receptor (Homo sapiens) (P14416 whole entry, looked up): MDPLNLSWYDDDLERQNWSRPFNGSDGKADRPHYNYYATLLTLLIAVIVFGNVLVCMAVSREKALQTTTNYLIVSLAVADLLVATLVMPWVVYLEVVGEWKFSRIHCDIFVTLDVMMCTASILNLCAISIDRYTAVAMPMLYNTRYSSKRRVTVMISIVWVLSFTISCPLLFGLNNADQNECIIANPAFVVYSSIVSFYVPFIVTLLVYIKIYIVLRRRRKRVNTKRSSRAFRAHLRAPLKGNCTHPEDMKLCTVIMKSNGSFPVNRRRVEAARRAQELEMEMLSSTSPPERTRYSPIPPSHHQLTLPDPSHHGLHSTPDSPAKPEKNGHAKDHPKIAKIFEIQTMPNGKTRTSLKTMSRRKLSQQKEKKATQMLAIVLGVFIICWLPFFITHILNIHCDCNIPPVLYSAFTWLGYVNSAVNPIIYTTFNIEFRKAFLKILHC
Sequence of Gonadotropin-releasing hormone receptor (Homo sapiens) (P30968 whole entry, looked up): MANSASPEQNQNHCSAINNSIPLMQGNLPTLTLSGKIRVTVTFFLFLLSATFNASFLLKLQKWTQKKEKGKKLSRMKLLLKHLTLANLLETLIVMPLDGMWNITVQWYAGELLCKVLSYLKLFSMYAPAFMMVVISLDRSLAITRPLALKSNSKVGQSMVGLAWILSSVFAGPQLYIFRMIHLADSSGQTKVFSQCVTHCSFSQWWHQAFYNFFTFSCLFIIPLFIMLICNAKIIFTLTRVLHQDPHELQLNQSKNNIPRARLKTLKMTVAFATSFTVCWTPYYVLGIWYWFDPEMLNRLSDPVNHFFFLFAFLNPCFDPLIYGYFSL

Regarding `Nc1ccc2cc3ccccc3cc2c1`, the Potency entry in experiment [1], in [2], in [3], in experiment [4], in [5] and in experiment [6] was “inactive” in each case. For the same compound, the Potency result in experiment [7], in experiment [8], in [9], in experiment [10], in [11] and in experiment [12] was “inactive” throughout. The Potency entry in [13], in [14], in experiment [15] and in experiment [16] was “inactive” each time.
As for `CCC(C)c1ccccc1O` (centres undefined), the Potency entry in [1], in [2], in experiment [3], in [4], in experiment [5] and in experiment [6] was “inactive” throughout. In addition, the Potency result in [7], in experiment [8], in experiment [9], in experiment [10], in [11] and in experiment [12] was “inactive” throughout. Also, the Potency entry in experiment [17], in [13], in [14] and in experiment [15] was “inactive” each time.
Regarding `O=C1OC2(c3ccc(O)cc3Oc3cc(O)ccc32)c2ccccc21`, the Potency in [1] was 9.44 µM (active); in experiment [3], 389 nM (active) and 1.9 µM (active); in experiment [4] it was 550 nM (active) and 2.39 µM (active); in experiment [5], 1.74 µM (active) and 3.38 µM (active). Moreover, the Potency entry in experiment [2], in experiment [6], in experiment [7], in [8], in experiment [13] and in experiment [14] was “inactive” in each case. In addition, the Potency entry in [15] and in experiment [16] was “inactive” in each case.
As to `C=CC(C)(O)CCC=C(C)C` (centres undefined), the Potency result in experiment [1], in [2], in [3], in experiment [4], in experiment [5] and in experiment [6] was “inactive” each time. Moreover, the Potency result in experiment [7], in experiment [8], in [9], in [10], in experiment [11] and in [12] was “inactive” each time. In addition, the Potency entry in [17], in experiment [13], in experiment [15] and in experiment [16] was “inactive” in each case.
For the compound `O=C1OC2(c3ccccc31)c1cc(Br)c(O)c(Br)c1Oc1c2cc(Br)c(O)c1Br`, the Potency entry in experiment [1], in [2], in experiment [6], in [7], in experiment [8] and in [9] was “inactive” throughout. Besides, the Potency result in experiment [11] is “inactive”. Besides, the Potency was 31.4 µM (active) and 14.2 µM (active) and 15.1 µM (active) in experiment [3]; 39.5 µM (active) and 44.9 µM (active) and 23.9 µM (active) in [4]; 35.2 µM (active) and 35.7 µM (active) and 16.9 µM (active) in experiment [5]; 22.2 µM (active) and 1.59 µM (active) and 19 µM (active) in experiment [10]; 19.8 µM (active) and 22.5 µM (active) and 21.3 µM (active) in experiment [12]; 62 µM (active) and 62.8 µM (active) and 21.1 µM (active) in experiment [13]. Further, the Potency in experiment [15] is 62 µM (active) and 60.5 µM (active) and 29.8 µM (active).
In the case of `C[C@]12CCC(=O)C=C1CC[C@@H]1[C@@H]2[C@@H](O)C[C@@]2(C)[C@H]1CC[C@]2(O)C(=O)CO`, the Potency result in [1], in experiment [2], in [3], in experiment [4], in experiment [5] and in experiment [6] was “inactive” in each case. For the same compound, the Potency result in experiment [7], in experiment [8], in [17], in experiment [18], in experiment [13] and in [15] was “inactive” each time. Besides, in experiment [16], the Potency result is “inactive”.
In the case of `O=[N+]([O-])c1ccc(/C=C/c2ccc([N+](=O)[O-])cc2S(=O)(=O)O)c(S(=O)(=O)O)c1`, the Potency result in experiment [1], in experiment [2], in experiment [3], in experiment [4], in experiment [5] and in experiment [6] was “inactive” each time. The Potency entry in experiment [7], in experiment [8], in [9], in experiment [10], in [11] and in [12] was “inactive” each time. In addition, the Potency entry in [17], in experiment [18], in experiment [13], in experiment [15] and in [16] was “inactive” each time.

Source of the values: PubChem BioAssay (Tox21).
